# Data: PubChem BioAssay (NCI)
# The panel holds about 79,000 compounds, 15% with a hit somewhere; the sample as a whole holds those more often. Unmarked numbers belong to inactive results. Active and inactive are the calls of the source. No stated cut-off is given here; in the data, active means growth inhibition above about 70%; inactive means the rest.
# Assays:
# [1] = NCI Yeast Anticancer Drug Screen. Data for the rad50 strain (AID 155);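 further: 0% = growth of vehicle-only cultures of the same strain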; settings: S. cerevisiae rad50 strain growth inhibition, hits give high values
# Summary of the method: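 Readout: growth inhibition relative to vehicle-treated cultures. Compound exposure was carried out in a genetically defined yeast strain deficient in DNA damage repair.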
# [2] = NCI Yeast Anticancer Drug Screen. Data for the mec2-1 strain (AID 157); settings: S. cerevisiae mec2-1 strain, hits give high values
# Summary of the method: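 Test agents were screened against the mec2-1 yeast strain, with defined DNA repair or cell cycle alteration. Growth was scored as inhibition against vehicle-only controls.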
# [3] = NCI Yeast Anticancer Drug Screen. Data for the sgs1 mgt1 strain (AID 161);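 further: 0% = growth of cultures given vehicle only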; settings: S. cerevisiae sgs1 mgt1 strain, hits give high values
# Summary of the method: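 Test agents were incubated with a DNA-repair-mutant yeast strain. Growth was then read and compared against vehicle-treated controls.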
# [4] = NCI Yeast Anticancer Drug Screen. Data for the cln2 rad14 strain (AID 165);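 further: 0% = growth equal to vehicle treated cultures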; settings: S. cerevisiae cln2 rad14 strain, hits give high values
# Summary of the method: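 Growth of compound-exposed yeast (cln2 rad14 genotype) measured and expressed as inhibition relative to vehicle.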
# [5] = NCI Yeast Anticancer Drug Screen. Data for the bub3 strain (AID 167); settings: S. cerevisiae bub3 mutant strain, hits give high values
# Summary of the method: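 Readout: yeast growth inhibition, expressed relative to vehicle-only wells. The test organism is a mutant strain from a panel with lesions in DNA repair or checkpoint genes.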
# [6] = NCI Yeast Anticancer Drug Screen. Data for the mlh1 rad18 strain (AID 175); settings: S. cerevisiae mlh1 rad18 strain growth inhibition, hits give high values
# Summary of the method: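 In this whole-cell yeast screen, a strain with altered DNA damage repair is challenged with compound, and its growth is measured against matched vehicle-treated controls.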
# [7] = at 5.0 µM (retest, dose inferred, filed as 0.5)
# [8] = at 50.0 µM (retest, dose inferred, filed as 5.0)
SMILES,"growth inhibition [1, 7]","growth inhibition [1, 8]",growth inhibition ([1]; at 50.0 µM),"growth inhibition [2, 7]","growth inhibition [2, 8]",growth inhibition ([2]; at 50.0 µM),"growth inhibition [3, 7]","growth inhibition [3, 8]",growth inhibition ([3]; at 50.0 µM),"growth inhibition [4, 7]","growth inhibition [4, 8]",growth inhibition ([4]; at 50.0 µM),"growth inhibition [5, 7]","growth inhibition [5, 8]",growth inhibition ([5]; at 50.0 µM),"growth inhibition [6, 7]","growth inhibition [6, 8]",growth inhibition ([6]; at 50.0 µM)
O=C(O)c1ccc2c(c1)C(=O)c1ccccc1C2=O,-1%,33%,95.9% (active),-1%,28%,99.3% (active),3%,26%,91.2% (active),-1%,30%,14.2%,1%,31%,98.7% (active),-2%,41%,96.5% (active)
COC1=CC(=O)c2c(O)c3c(c(O)c2C1=O)CC(C)(O)OC3 (stereo not given),87% (active),92% (active),78% (active),62%,87% (active),68.8%,89% (active),92% (active),80.2% (active),21%,45%,47.9%,51%,73% (active),74.6% (active),89% (active),97% (active),82.7% (active)
COc1ccc(/C=C2/C(=O)ON=C2C)cc1,12%,10%,76% (active),5%,41%,45.8%,-6%,29%,41.8%,-12%,26%,46%,11%,23%,88.5% (active),11%,12%,23.7%
Cc1ccccc1N=C(N)Nc1ccccc1C (tested in a mixture with another compound),0%,15%,12.9%,-2%,7%,27.8%,-1%,5%,30.6%,-2%,-16%,-62.5%,3%,11%,11.5%,-2%,13%,28.6%
C[C@@H]1CCC([C@@H](C)[C@H]2CC[C@H]3[C@@H]4CC[C@H]5C[C@@H](O)CC[C@]5(C)[C@H]4CC[C@]23C)=NC1,73% (active),98% (active),87.5% (active),60%,98% (active),89% (active),90% (active),99% (active),91.6% (active),60%,98% (active),88.7% (active),84% (active),98% (active),88.5% (active),95% (active),98% (active),89% (active)
Cc1ccc(/C=N/Nc2cc(C)c3cccc(C)c3n2)s1,9%,94% (active),89.3% (active),-1%,95% (active),92.6% (active),3%,93% (active),92% (active),3%,95% (active),90.3% (active),4%,97% (active),90.8% (active),13%,93% (active),90% (active)
Cc1ccc2c(c1)sc(-c1ccc(N(C)C)cc1)[n+]2C,42%,92% (active),90.7% (active),45%,96% (active),91.8% (active),45%,98% (active),91.8% (active),74% (active),98% (active),89.1% (active),67%,98% (active),90.8% (active),24%,86% (active),90.5% (active)
Cc1nnc(N/N=C/c2ccc([N+](=O)[O-])o2)[nH]c1=O,-5%,36%,59.1%,6%,68%,65.2%,-2%,75% (active),47.5%,6%,42%,85.2% (active),-9%,62%,81% (active),8%,80% (active),71% (active)
O=C(Cc1nc2cc(Cl)c(Cl)cc2nc1CC(=O)c1ccccc1)c1ccccc1,-7%,93% (active),96.4% (active),-9%,76% (active),96.8% (active),-9%,84% (active),96.8% (active),7%,74% (active),94.8% (active),-4%,90% (active),96.5% (active),-9%,93% (active),96% (active)
CCCCCCN(CCCCCC)CCCNc1nccc2ccccc12,4%,62%,78.5% (active),-4%,14%,36.5%,2%,88% (active),56.9%,-4%,13%,56.5%,5%,72% (active),84% (active),10%,64%,77% (active)
